This excerpt belongs to a sample that is enriched for hits.
HT1080 IDH1KD tx: HT-1080 IDH1 knockdown cell toxicity (counter line); HT-1080 IDH1 knockdown viability, ATP luminescence, 48 h; Potency, µM (series often up to 46.1 µM), for the others: top-dose activity, negative = toxicity, hits mostly cytotoxic; AID 686971; hit rate 2% among 360,000;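 also: potency is read from the fitted curve at half-maximal effect; 0% = DMSO wells and -100% = cell-free medium wells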
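Knockdown cells (IDH1KD HT-1080) received compounds 2 h after plating at 750 cells/well and were kept 48 h at 37 °C in 5% FBS RPMI. A CellTiter-Glo luminescence read gave % activity for curve fitting.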
TDP1 cell noCPT: qHTS for Inhibitors of human tyrosyl-DNA phosphodiesterase 1 (TDP1): qHTS in cells in absence of CPT; DT40 Tdp1-/- hTDP1 cells, no CPT, ATP luminescence, 48 h; Potency, µM (doses to about 46.2 µM), without a hit: at the highest dose activity change, negative = growth inhibition, most hits filed as inhibitors; hit rate 15% among 420,000; also: potency is read from the fitted curve at half-maximal effect; nearly all actives have a fitted effect of over 55% in size
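Compound effects on proliferation are scored in DT40 Tdp1-/-;hTDP1 cells in the absence of CPT. ATP levels (CellTiter-Glo luminescence) are recorded after a ≥48 hr, 37 °C incubation.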
DT40 TDP1 CPT: growth inhibition of DT40 Tdp1-/-;hTDP1 cells with camptothecin (screen for TDP1 inhibitors). chicken DT40 Tdp1-/-;hTDP1 cells + 20 nM CPT, ATP luminescence, 48 h. Potency, µM (top dose mostly 46.2 µM), without a hit: at the highest dose activity change, negative = growth inhibition, usual class: inhibitors. hit rate 12% among 420,000. AID 686979; also: potency is read from the fitted curve at half-maximal effect; nearly all actives have a fitted effect of over 55% in size
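Chicken DT40 Tdp1-/- cells stably complemented with human TDP1 were seeded at 400 cells/well in medium containing 20 nM camptothecin, exposed to pin-transferred compounds, and grown at 37 °C for at least 48 hr. Viability was read as ATP luminescence.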
12-LOX inh: ALOX12 (human) lipoxygenase inhibition. Potency, µM (highest dose often 108 µM), for the others: top-dose activity change, negative = inhibition, hits mostly inhibitors. hit rate 1.1% among 580,000. AID 1671190. purified 12hLO, xylenol orange hydroperoxide absorbance; also: potency is read from the fitted curve at half-maximal effect
Target sequence (P18054 whole entry, looked up): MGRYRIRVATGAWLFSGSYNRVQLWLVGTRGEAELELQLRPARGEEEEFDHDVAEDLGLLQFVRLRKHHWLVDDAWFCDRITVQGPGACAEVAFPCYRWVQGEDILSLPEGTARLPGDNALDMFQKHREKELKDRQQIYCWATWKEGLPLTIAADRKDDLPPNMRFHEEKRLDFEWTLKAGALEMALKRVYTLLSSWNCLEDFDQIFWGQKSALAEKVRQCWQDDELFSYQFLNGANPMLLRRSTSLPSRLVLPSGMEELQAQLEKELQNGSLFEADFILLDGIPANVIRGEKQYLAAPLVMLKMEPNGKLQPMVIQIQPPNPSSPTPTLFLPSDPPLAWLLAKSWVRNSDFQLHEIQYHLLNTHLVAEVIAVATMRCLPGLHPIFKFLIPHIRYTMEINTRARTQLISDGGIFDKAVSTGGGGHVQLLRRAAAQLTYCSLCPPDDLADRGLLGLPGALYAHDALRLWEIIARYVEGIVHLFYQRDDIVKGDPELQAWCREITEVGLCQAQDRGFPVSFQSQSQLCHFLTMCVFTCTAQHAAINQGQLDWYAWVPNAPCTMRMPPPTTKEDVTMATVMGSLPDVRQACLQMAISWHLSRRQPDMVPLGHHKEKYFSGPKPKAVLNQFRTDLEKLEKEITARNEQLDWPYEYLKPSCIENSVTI
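Purified human 12hLO at 150 nM in 25 mM Hepes, 0.01% Triton X-100, pH 7.0, preincubated 15 min at room temperature with compound. Reaction started with 40 uM arachidonic acid, 30 min at room temperature. Hydroperoxide measured by Fe-xylenol orange, 573/405 nm absorbance ratio.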
IL-1B inflam inh: inflammasome signaling inhibition, IL-1 beta readout; THP-1 LPS/ATP IL-1B secretion, AlphaLISA, 16 h; hits give low values; activity change, % at 57.5 µM; hit rate 4.7% among 360,000; AID 743279; in the data active = activity change below about -50%; inconclusive = mostly about -30% to -49%
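THP-1 cells pretreated 1 hr with compounds (up to 57.5 uM final), then stimulated with LPS (250 ng/mL final) plus ATP (1.25 mM final); secreted IL-1B measured by AlphaLISA after 16 hr, decreased signal indicating inhibition.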
HT1080-NT tox: kills 2HG-producing HT-1080-NT fibrosarcoma cells. Potency, µM (titrated, usually from 46.1 µM), for the others: at the highest dose activity, negative = less viability, usual class: cytotoxic. hit rate 1.6% among 360,000. HT-1080-NT fibrosarcoma viability, CellTiter-Glo ATP luminescence, 48 h;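 also: NT is the 2HG producing partner of a matched IDH1 knockdown line; potency is read from the fitted curve at half-maximal effect; 0% = DMSO-treated cells and -100% = media-only wells without cells; nearly all actives have a fitted effect of over 55% in size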
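Compounds were tested in concentration-response format on HT-1080-NT cells for 48 hours at 37 degrees C. Cell viability came from CellTiter-Glo luminescence; curves were classified by r2, response magnitude and activity.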
Starred values were filed as active, the others as inactive; [ ] = remark or other dose. Unless noted, calls follow the shape of the dose curve; as a rule, active = well fitted curve in the direction sought with a large enough effect; inconclusive = small, poorly fitted or top-dose-only effect, or another doubt; inactive = no such curve, though single readings can be large; an effect the other way counts as inactive or inconclusive. Unless noted, % is scaled to controls: 0 for no effect and ±100 for the full control effect.

Screening COc1cc(Nc2c3c(nc4ccccc24)CCC3)cc(OC)c1OC returned HT1080 IDH1KD tx 2.1µM*, TDP1 cell noCPT 2.1µM*, DT40 TDP1 CPT 1.8µM*, 12-LOX inh 22%, IL-1B inflam inh 6 and HT1080-NT tox 1.5µM*.
`CC(C)c1nc2c(c(-c3ccc(Cl)cc3)n1)CCN(CC1CCCCC1)CC2` gave 12-LOX inh -12%[6.33 µM].
`Cc1cccc(-c2nc(CS(=O)CC(=O)N3CCN(C)CC3)c(C)o2)c1` (stereo not given) gave HT1080 IDH1KD tx 1%, TDP1 cell noCPT -12%, DT40 TDP1 CPT 3%, 12-LOX inh 17%[57.4 µM], IL-1B inflam inh -8 and HT1080-NT tox 23%.
Screening COc1ccc(/C=C2\C(=O)NCC(=O)N2C)cc1 returned HT1080 IDH1KD tx 0%, TDP1 cell noCPT inconclusive, DT40 TDP1 CPT inconclusive, 12-LOX inh inconclusive, IL-1B inflam inh -7 and HT1080-NT tox -6%.
Cc1ccccc1-c1nc(C#N)c(NCCc2ccccc2)o1 was read as 12-LOX inh -19%.
For CCc1ccc2[nH]c(=O)c(CN(CCN(CC)CC)C(=O)NC3CCCCC3)cc2c1 the results were HT1080 IDH1KD tx inconclusive, TDP1 cell noCPT 26µM*, DT40 TDP1 CPT 15µM*, 12-LOX inh 357%, IL-1B inflam inh -56* and HT1080-NT tox 16µM*.
COc1cccc(-c2cnc([C@@H]3COCCN3Cc3ccc(S(C)(=O)=O)cc3)[nH]2)c1 was read as 12-LOX inh 1%[176 µM].
COc1ccccc1-c1noc(-c2ccc(NCCc3ccccc3)c([N+](=O)[O-])c2)n1 was read as TDP1 cell noCPT 2%, DT40 TDP1 CPT 3% and 12-LOX inh -6%.
`N#Cc1ccc(OCCOc2ccc(C#N)cc2)cc1` gave 12-LOX inh -9%.
Screening Cc1nonc1C(=O)N/N=C/c1ccc([N+](=O)[O-])o1 returned HT1080 IDH1KD tx inconclusive, TDP1 cell noCPT 18µM*, DT40 TDP1 CPT 5.8µM*, 12-LOX inh -13%, IL-1B inflam inh -1 and HT1080-NT tox -30%.
Screening CCNc1nn2ccccc2c1/C=C(\C#N)C(=O)OCC returned HT1080 IDH1KD tx 4%, TDP1 cell noCPT 16µM*, DT40 TDP1 CPT inconclusive, 12-LOX inh -28%, IL-1B inflam inh -21 and HT1080-NT tox 3%.
Cc1ccc(NC(=O)Cn2nc(C(N)=O)c3ccccc3c2=O)cc1 was read as 12-LOX inh 47%.
Screening Cc1cc(OCC(=O)Nc2ccc(NC(=O)C3CC3)cc2C(F)(F)F)ccc1Cl returned 12-LOX inh 15%.
CCN(CC)c1ncnc2c1ncn2Cc1c(Cl)cccc1Cl was read as HT1080 IDH1KD tx inconclusive, TDP1 cell noCPT inconclusive, DT40 TDP1 CPT inconclusive, 12-LOX inh inconclusive, IL-1B inflam inh -8 and HT1080-NT tox -27%.
O=C(NC1CCN(Cc2ccc3ccccc3c2)CC1)c1ccccc1 was read as HT1080 IDH1KD tx 6%, TDP1 cell noCPT 18µM*, DT40 TDP1 CPT 18µM*, 12-LOX inh inconclusive, IL-1B inflam inh -16 and HT1080-NT tox -4%.
`O=C(c1ccccc1)N1CCc2ccccc21` gave HT1080 IDH1KD tx 9%, TDP1 cell noCPT -14%, DT40 TDP1 CPT 0%, 12-LOX inh 0%, IL-1B inflam inh -10 and HT1080-NT tox 5%.
CC(OC(=O)c1cc(-c2cccnc2)nc2ccccc12)C(=O)Nc1ccc2ccccc2c1 (stereo not given) was read as HT1080 IDH1KD tx 12%, TDP1 cell noCPT 18µM*, DT40 TDP1 CPT inconclusive, 12-LOX inh -34%, IL-1B inflam inh -8 and HT1080-NT tox 1%.
Cc1sc2ncn(CC(=O)N3CCN(c4ccc(Cl)cc4)CC3)c(=O)c2c1S(=O)(=O)N1CCN(c2ncccn2)CC1 was read as TDP1 cell noCPT inconclusive, DT40 TDP1 CPT 12µM* and 12-LOX inh -11%.
COc1ccc(/C=N/NC(=O)CCCOc2ccc(Cl)cc2Cl)cc1 was read as HT1080 IDH1KD tx -12%, TDP1 cell noCPT 4%, DT40 TDP1 CPT 1%, 12-LOX inh 4%, IL-1B inflam inh -19 and HT1080-NT tox -5%.
For COC(=O)c1ccc(N2C(c3cc(OC)cc(OC)c3)=Cc3ccc(-c4cccnc4)cc3C2CC(=O)C2CC2)cc1 (stereo not given) the results were HT1080 IDH1KD tx -2%, TDP1 cell noCPT inconclusive, DT40 TDP1 CPT inconclusive, 12-LOX inh 109%, IL-1B inflam inh 22 and HT1080-NT tox -1%.
For Cc1ccccc1NC(=O)CSc1nc(N)c(C#N)cc1C#N the results were HT1080 IDH1KD tx 5%, TDP1 cell noCPT -5%, DT40 TDP1 CPT -9%, 12-LOX inh 0%, IL-1B inflam inh -4 and HT1080-NT tox 11%.
For Cc1ccccc1CN1C(=O)c2ccccc2Sc2ccc(C(=O)NCc3cccs3)cc21 the results were TDP1 cell noCPT 23µM*, DT40 TDP1 CPT 23µM* and 12-LOX inh -24%.
Screening CCN1CCN(Cc2ccc(NC(=O)c3ccc(C)c(NC(=O)C4=NN(c5ccccc5)C(=O)C4)c3)cc2C(F)(F)F)CC1 returned HT1080 IDH1KD tx 0%, TDP1 cell noCPT inconclusive, DT40 TDP1 CPT inconclusive, 12-LOX inh inconclusive, IL-1B inflam inh 16 and HT1080-NT tox -8%.
Screening Cc1noc(C)c1S(=O)(=O)N(CC(=O)Nc1ccc(F)cc1F)c1ccc(C(C)C)cc1 returned TDP1 cell noCPT 21µM*, DT40 TDP1 CPT inconclusive and 12-LOX inh -21%.
Screening CN1C(=O)C(O)(C2COC(C)(C)CC2=O)c2ccccc21 (stereo not given) returned HT1080 IDH1KD tx 17%, TDP1 cell noCPT 9.2µM*, DT40 TDP1 CPT 15µM*, 12-LOX inh 155%, IL-1B inflam inh 32 and HT1080-NT tox 18%.
`COc1ccc(-c2cn(-c3ccc(Br)cc3)c3[n+]2CCS3)cc1` gave HT1080 IDH1KD tx -29%, TDP1 cell noCPT 6.5µM*, DT40 TDP1 CPT 8.2µM*, 12-LOX inh -13%, IL-1B inflam inh -76* and HT1080-NT tox -25%.

Compound activity as filed in PubChem.
